# Screening results from PubChem.
# DAX1 inh-1 – blocks DAX1 repression of SF-1 activated StAR promoter | hit rate 1.1% among 370,000 | HEK293T StAR-luciferase reporter, SF-1/DAX-1 repression relief | inhibition, % at 6.8 µM | AID 652010;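 active = inhibition above the mean over all tested compounds plus 3 SD, cut at about 3.6% in these data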;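 note: 0% = DAX-1 cells with DMSO and 100% = cells lacking DAX-1 with DMSO; higher inhibition means more luminescence from relief of DAX-1 repression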
# FXN GAA850 act – activators of GAA850 frataxin (FXN) promoter; HEK293 lucGAA850 FXN promoter luciferase reporter, 24 h; percent of 10 µM SAHA response; activation, % at 6 µM; hit rate 0.56% among 360,000; AID 540364;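 active = activation above the average of all compounds screened plus 3 SD, cutoff fixed separately per campaign, cut at about 7.5% in these data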;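 note: 0% = DMSO wells and 100% = 10 µM SAHA wells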
# DAX1 inh-2 – inhibitors of human orphan nuclear receptor DAX1 (NR0B1); hit rate 0.99% among 340,000; inhibition, % at 6.75 µM; HEK293 Gal4-DAX1 luciferase reporter, luminescence;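 active = inhibition above the mean over all tested compounds plus 3 SD, cut at about 4.2% in these data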;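 note: 0% = DAX1-transfected cells with DMSO and 100% = empty-vector control cells with DMSO; inhibition shows as a rise in luminescence from relieved DAX1 repression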
# Target sequence (P51843 207-470 limits assumed): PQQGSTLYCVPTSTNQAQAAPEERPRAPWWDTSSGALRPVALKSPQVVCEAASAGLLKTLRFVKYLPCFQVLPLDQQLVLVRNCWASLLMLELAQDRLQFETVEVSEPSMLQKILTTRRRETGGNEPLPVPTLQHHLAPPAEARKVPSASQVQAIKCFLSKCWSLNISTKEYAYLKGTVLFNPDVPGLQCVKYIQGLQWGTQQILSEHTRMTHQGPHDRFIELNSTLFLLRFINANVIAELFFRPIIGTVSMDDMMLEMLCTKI
# hgDAF12 agonist – activates the H. glycines DAF-12 receptor ligand-binding domain; HEK293 GAL4-hgDAF12 UAS-luciferase reporter, agonist luminescence; normalized to butyrate control; activation, % at 6.8 µM; hit rate 1.8% among 370,000;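 active = activation above a cutoff set at the mean of all screened compounds plus 3 SD, cut at about 10% in these data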;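 note: 0% = DMSO wells and 100% = sodium butyrate wells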
# hcDAF12 agonist – activates DAF-12 receptor from parasite H. contortus | HEK293 hcDAF-12 lit1-tk-luc reporter, luminescence; 0% DMSO, 100% Δ7-dafachronic acid | activation, % at 6.8 µM | hit rate 1.4% among 370,000 | AID 652067;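 active = activation above the mean of all tested compounds plus 3 SD, cut at about 5.5% in these data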;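 note: 100% = response to 3 µM Δ7-dafachronic acid high control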
# ssDAF-12 act – activators of S. stercoralis DAF-12 nuclear receptor; HEK293 ssDAF-12/GRIP1 lit1-tk-luc reporter, luminescence; % of 3 µM dafachronic acid response; activation, % at 6.8 µM; hit rate 1% among 370,000;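 active = activation above the mean over all tested compounds plus 3 SD, cut at about 0.9% in these data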;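 note: 0% = DMSO-only wells and 100% = 3 µM delta7-dafachronic acid wells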
# Active calls of the source: *; x = no result shown. Rows were chosen to be rich in hits. Some 4.5% of all compounds tested hit in one or more screens of this group.
SMILES,DAX1 inh-1,FXN GAA850 act,DAX1 inh-2,hgDAF12 agonist,hcDAF12 agonist,ssDAF-12 act
CCOC(=O)[C@]12CCCCC/C=C\1N(Cc1ccc(OC)cc1)C(=O)[C@H]2CC(=O)NCc1cccc(C(F)(F)F)c1,0.1,x,x,-1.1,-0.3,-1.7
O=C(OCc1c(-c2ccccc2)ncc2ccccc12)c1ccccc1C(F)(F)F,0.1,-0.1,0.6,2.3,1.6,-0.8
O=C(O)c1ccc2c(c1)N(Cc1ccc(F)cc1)C(=O)c1ccccc1S2,0.7,1.1,5.0*,-2.0,-1.8,-1.6
C/C(=N/NC(=O)c1ccc2c(c1)OCO2)c1ccc(Br)s1,0.5,3.5,1.2,3.2,-0.2,0.9*
O=S(=O)(c1cccs1)N1CN(CC2CCCO2)c2nc3ccccc3nc21 (stereo not drawn),0.7,3.2,-0.1,-0.2,-1.7,-1.2
O=C(COc1ccccc1F)Nc1ccc2c(c1)CCC2,3.7*,4.2,0.8,14.9*,0.5,-1.1
Cn1c(C(=O)NCCc2c[nH]c3ccccc23)cc2sccc21,1.6,4.7,-0.3,11.8*,5.9*,2.5*
COC(=O)[C@@H](NC(=O)N1CCC(C)CC1)C(C)C,-0.3,0.0,4.9*,4.1,-1.3,-1.0
O=C(CSc1nccc(=O)[nH]1)c1cc2ccccc2o1,0.7,2.0,2.3,11.3*,2.9,1.3*
O=c1n(Cc2ccccc2)c(O)c2n1Cc1ccccc1N=C2c1ccccc1,-0.5,x,x,2.2,2.8,-1.2
COc1ccc2c(CC(=O)N3CCc4ccccc43)coc2c1,2.9,4.9,0.7,10.2,5.8*,0.5
O=C(NC1CCCCN(Cc2cccc(F)c2)C1=O)c1cccc(C(F)(F)F)c1 (stereo not drawn),0.4,x,x,2.1,1.6,-0.9
CC1CCCCN1S(=O)(=O)c1cc2c(=O)nc3ccccn3c2cc1Cl (stereo not drawn),-0.1,x,x,0.4,-3.6,-0.9
CN1C2=NCCN2C(=O)c2cc(Cl)ccc21,0.4,0.8,1.3,0.2,4.0,-1.2
Cc1cccc(CN[C@@H]2CC[C@@]34CCCN3C(=O)CCC[C@H]4C2)c1,x,x,x,-2.2,-2.1,-1.2
CC(=O)Oc1ccc([C@@H]2COc3c(ccc4c3C=CC(C)(C)O4)C2)c(OC(C)=O)c1,0.7,4.2,4.4*,4.8,1.9,-1.4
Cn1c(=O)c(=O)n(C)c2cc(S(=O)(=O)N3CCN(Cc4ccc(F)cc4)CC3)ccc21,-0.2,x,x,0.8,-0.9,-0.3
COC(=O)[C@]12C[C@H](CC(=O)NCCCN3CCCC3=O)C(=O)N(Cc3ccc4c(c3)OCO4)C1=C[C@H](C(C)(C)C)O[C@@H]2C,-0.3,x,x,-0.7,-0.5,-0.9
CCOc1ccc(N(Cc2ccc(C(=O)O)cc2)S(=O)(=O)c2ccc(C)cc2)cc1,-0.8,0.5,0.8,1.7,1.6,1.5*
COC(=O)C1=C(C(=O)OC)[C@@]2([C@H](Cc3ccc(C)cc3)Nc3ccccc3)C=C[C@@H]1O2,x,x,x,-2.1,-3.3,-2.4
O=C(NCCN1CCOCC1)c1cc(Br)ccc1Cl,-0.1,0.5,0.7,9.6,2.9,1.1*
NC1=NC(=O)/C(=C/C=C/c2cccs2)S1,0.3,2.3,4.8*,5.2,1.4,-0.5
C=CCN(c1ccccc1C(=O)O)S(=O)(=O)/C=C/c1ccccc1,1.1,0.3,-0.1,-1.1,-1.0,-2.0
CN1Cc2nnn(CC3CCCCC3)c2-c2ccccc2S1(=O)=O,-0.2,x,x,-2.8,-2.9,-1.4
CC(C)CCOCC(=O)Nc1cccc(C(=O)O)c1,3.3,3.5,-1.7,12.0*,3.5,-0.5
SMILES,DAX1 inh-1,FXN GAA850 act,DAX1 inh-2,hgDAF12 agonist,hcDAF12 agonist,ssDAF-12 act
CC(C)C(OC(=O)c1ccccc1)c1nccc2ccccc12 (stereo not drawn),0.9,3.2,4.2*,4.1,4.8,-0.5
N=c1c2c(ccn1Cc1ccccc1)Oc1ccc3ccccc3c1C2c1ccccc1 (stereo not drawn),x,x,x,-3.0,-2.0,-2.0
O=C1N=c2ccccc2=C1c1c(O)n(-c2cccc(F)c2)[nH]c1=O,0.0,0.1,0.7,-0.7,2.4,-0.5
C/C(=N\NC(=O)C1CC1)c1ccc(NC(=O)c2ccc(Br)o2)cc1,2.0,x,x,8.3,2.7,-1.0
COc1ccc2c(CC(=O)OCC(=O)N3CCc4ccccc43)coc2c1,0.3,1.0,-1.7,0.6,0.4,-0.9
CCc1ccc(NC(=O)c2cc(S(=O)(=O)N3CCCC3)c[nH]2)cc1,x,-1.3,-1.3,x,x,x
Cn1c(/N=C/c2cc(Cl)ccc2O)nc2ccccc21,0.7,x,x,3.7,6.5*,1.6*
Cc1cc(C)cc(NC(=O)CN2CCN(CCN=CC3=C(O)CC(c4ccc(Cl)cc4)CC3=O)CC2)c1 (stereo not drawn),-0.3,1.2,-1.1,1.0,-0.2,-0.3
O=C(/C=C/c1ccc2c(c1)OCO2)c1ccc[nH]1,2.5,7.1,2.9,10.8*,3.5,0.3
CCNC(=O)c1ccc(NC(=O)CC2SC(N3CCCC3)=NC2=O)cc1 (stereo not drawn),0.1,-1.1,-0.1,-0.3,1.9,1.1*
COc1ccc(-c2nc(-c3cccs3)no2)cc1,2.1,-2.8,-5.4,5.2,1.4,-1.9
CC1=NN(c2ccccc2)C(=O)C1C(=O)c1ccccc1 (stereo not drawn),0.6,-0.6,0.7,-2.4,-0.6,-0.6
CC1(C)SC2C(C(=O)O)N=C(Cc3ccccc3)N2C1C(=O)O (stereo not drawn),-0.5,0.7,0.2,-0.4,-1.2,-1.4
c1ccn2c(c1)nc1c2nc2ccccn21,2.0,7.4,2.9,13.1*,1.1,1.1*
COC[C@@H]1CCCN1c1ccc2c(c1)O[C@@H]1CCN(C1)S2(=O)=O,0.1,x,x,1.9,-1.1,0.3
Cc1cccc(C(=O)Nc2cccc(OC(=O)c3cccc(C)c3)c2)c1,1.2,2.8,2.2,12.5*,3.9,-0.1
CC(C)=CC(=O)Nc1nc2ccc([N+](=O)[O-])cc2s1,0.5,1.6,0.1,13.2*,1.7,-0.7
Cc1cc(C(=O)Nc2cccc(C(=O)O)c2)oc1C,3.3,-0.1,-3.8,10.5*,5.1,0.4
COc1cccc(NC(=O)c2cnc(SC)nc2)c1,-0.5,1.6,0.5,2.8,4.3,1.3*
O=C(O)c1cc(S(=O)(=O)Nc2ccc3cn[nH]c3c2)ccc1O,-0.3,-0.3,0.7,4.4,4.6,1.0*
